Source: PubChem (several laboratories)
LGR2 inh = inhibitors of bursicon-induced LGR2 CRE-luciferase signal, primary screen, cell-based, HEK293, CRE-luciferase reporter, bursicon stimulation. inhibition, % at 9.99 µM. bursicon-stimulated, 4 h. 0.35% of 380,000 active;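 active means drop in luminescence signal, shown as inhibition above about 50% in the replicate tests, limit read from the data, passing the limit was not always enough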;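 further: agonist challenge used bursicon conditioned medium at about half maximal strength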
TWEAK-Fn14 inh = inhibitors of TWEAK-Fn14 signaling, primary screen, luciferase reporter cells, uHTS. TWEAK-stimulated Fn14 reporter cells, luciferase luminescence, 8 h. inhibition, % at 10 µM. 2% of 360,000 active. AID 1159606, 2016; in the data active means inhibition above about 50%
HSP90 inh = HSP90 inhibitors, primary screen, cell lysate, luminescence; 0.91% of 290,000 active; Heat shock protein HSP 90 (rabbit reticulocyte lysate; luciferase refolding); inhibition, % at 5.6 µM; AID 1789, 2009; Rabbit reticulocyte lysate, luciferase refolding luminescence, 3 h;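 active means inhibition above the screen-wide mean plus 3 SD, computed separately per campaign, cut at about 16% in these data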;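 further: inhibitors lower the luminescence because luciferase stays unfolded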
TROY signal inh = inhibitors of TROY-driven NF-kB signaling, primary screen, Q293 LMP1-TROYcd cells, NF-kB luciferase, uHTS. Q293 LMP1-TROYcd NF-kB luciferase reporter, 4 h. inhibition, % at 10 µM. 0.98% of 360,000 active. AID 1347056, 2019;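 active means compounds whose plate-normalised and pattern-corrected inhibition of the luciferase reporter signal at the single screening dose is 50% or more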
Each line names hits and unclear results; the compound was inactive in the other large screens; ! = a repeat was not active. Rows were chosen to be rich in hits. Some 2.2% of all compounds tested hit in one or more screens of this group.

O=C(/C=C/c1ccc([N+](=O)[O-])cc1)Nc1ncc([N+](=O)[O-])s1	LGR2 inh 94, TWEAK-Fn14 inh 66
N=c1c(C(=O)NCc2ccc(F)cc2)cc2c(=O)n3ccccc3nc2n1Cc1ccco1	TWEAK-Fn14 inh 95, TROY signal inh 59 (no result: LGR2 inh)
Cc1ccc(-c2csc(Cc3nc(-c4cc5ccccc5oc4=O)cs3)n2)cc1	none
c1nc(NCc2ccc3c(c2)OCO3)c2cc(-c3ccoc3)ccc2n1	LGR2 inh inconclusive, TWEAK-Fn14 inh 83 (no result: HSP90 inh)
CCN1C(=O)c2cccc3c(S(=O)(=O)N(C(=O)c4ccncc4)c4ccc(OC)cc4)ccc1c23	none
CC(C)NC(=O)Nc1ccc2c(c1)C(=O)N([C@@H](C)CO)C[C@H](C)[C@@H](CN(C)S(=O)(=O)c1cn(C)cn1)OCCCC[C@H](C)O2	none (no result: TWEAK-Fn14 inh, HSP90 inh, TROY signal inh)
Oc1cccc(-c2nc3c4c(ncn3n2)-c2ccccc2CC42CCCC2)c1	LGR2 inh inconclusive, TWEAK-Fn14 inh 71
O=C(Nc1cc(Sc2ccccn2)cc([N+](=O)[O-])c1)c1cccc(F)c1	TWEAK-Fn14 inh 64.9
COc1ccc(C=CC(=O)c2ccc(OC)c(OC)c2)cc1O	none (no result: HSP90 inh)
CN1C(=O)CSc2ccc(NC(=O)N3CCN(c4ccccn4)CC3)cc21	none
O=C(CCCN1C(=O)/C(=C/c2ccccc2Cl)SC1=S)NNC(=O)c1ccccc1Cl	TWEAK-Fn14 inh 78
COc1ccc(/C=C/C(=O)c2ccc(NC3=NCCCS3)cc2)cc1OC	TWEAK-Fn14 inh 72
O=C(Nc1cccc(C(F)(F)F)c1)Nc1nnc([C@@H]2C[C@H](O)[C@@H](CO)O2)s1	TWEAK-Fn14 inh 55 (no result: LGR2 inh, HSP90 inh)
CCCNC(=O)C[C@@H]1C[C@@H]2c3cc(NS(=O)(=O)c4cccc(OC)c4)ccc3O[C@@H]2[C@H](CO)O1	none (no result: TWEAK-Fn14 inh, HSP90 inh, TROY signal inh)
CCc1nccn1C(=O)c1cnn2c(C(F)F)cc(-c3ccccc3)nc12	none (no result: LGR2 inh, TWEAK-Fn14 inh, TROY signal inh)
CC(=O)O[C@H]1CC[C@@]2(C)C(CCC3C2CC[C@]2(C)OC(=O)CCC32)C1 (stereo partly drawn)	none (no result: LGR2 inh)
CCCN1[C@@H]2Cn3c(ccc(-c4ccccc4F)c3=O)[C@H]1[C@@H](C(=O)NCC)[C@@H]2CO	none (no result: TWEAK-Fn14 inh, HSP90 inh, TROY signal inh)
COc1ccccc1C(=O)N/N=C/c1ccc2c(c1)OCO2	none
C=C1[C@@H](O)[C@H](CC(C)C)N(Cc2ccccc2Br)S1(=O)=O	TWEAK-Fn14 inh 79.4 (no result: HSP90 inh)
CC(C)c1ccc(/C=C(\c2nc3ccccc3[nH]2)S(=O)(=O)c2ccccc2)cc1	LGR2 inh 59, TWEAK-Fn14 inh 94
COCC(=O)Nc1ccc2c(c1)OC[C@H](C)N(CC1CCCCC1)C[C@@H](C)[C@@H](OC)CN(C)C2=O	none (no result: TWEAK-Fn14 inh, HSP90 inh, TROY signal inh)
COc1ccc(C(=O)Nc2ccc3oc(Cc4ccc(Cl)cc4)nc3c2)cc1OC	TWEAK-Fn14 inh 52
O=C(O)c1ccc(Nc2ncnc3scc(-c4ccccc4)c23)cc1	TWEAK-Fn14 inh 55
CC(C)c1nnc(NC(=O)CCCC(=O)O)s1	TWEAK-Fn14 inh 76 (no result: LGR2 inh, TROY signal inh)
Cc1cccn2c(=O)c3cc(C(=O)NCCc4ccccc4)c(=N)n(Cc4ccco4)c3nc12	TWEAK-Fn14 inh 101
CC(C)(C)c1cc[n+](C2=C([O-])c3ccccc3C(=O)/C2=N\S(=O)(=O)c2cccs2)cc1	TWEAK-Fn14 inh 83.6, TROY signal inh 69.8
Cc1ccccc1Cn1nnc(-c2ccc3c(c2)OCO3)n1	TWEAK-Fn14 inh 80 (no result: LGR2 inh)
O=C(CCS(=O)(=O)c1ccc(Br)cc1)NCc1cccs1	HSP90 inh 17
COc1cccc2cc(C(=O)NCc3ccco3)c(=O)oc12	none (no result: LGR2 inh)
O=C(CCCN1C(=O)/C(=C/c2ccccc2Cl)SC1=S)NNC(=O)c1ccncc1	TWEAK-Fn14 inh 79, TROY signal inh 68
CN(C)c1ccc(/C=N/n2ncc3ccccc32)cc1	TWEAK-Fn14 inh 53.5 (no result: LGR2 inh)
C/C=C/c1ccccc1[C@@H]1[C@@H](C#N)N(C(=O)c2cccnc2)[C@@H]1CO	none (no result: TWEAK-Fn14 inh, HSP90 inh, TROY signal inh)
Cc1ccccc1NC(=S)N(Cc1cccnc1)Cc1ccco1	TWEAK-Fn14 inh 60
CCOc1ccc(CN2CCN(Cc3c(C)nn(CC)c3C)CC2CCO)cc1 (stereo not drawn)	TWEAK-Fn14 inh 76
Cc1[nH]n(-c2ccccc2)c(=O)c1C(C[N+](=O)[O-])c1ccc(Br)cc1 (stereo not drawn)	none (no result: LGR2 inh)
COc1ccccc1NC(=O)N[C@H]1CC[C@@H](CCNS(=O)(=O)c2ccc(Cl)cc2)O[C@@H]1CO	none (no result: TWEAK-Fn14 inh, HSP90 inh, TROY signal inh)
Cc1nc2ccccc2c2nc3ccccc3n12	none
C[C@@H]1CCCCO[C@H](CN(C)C(=O)CCC(F)(F)F)[C@H](C)CN([C@@H](C)CO)C(=O)c2cc(NC(=O)NC3CCCCC3)ccc2O1	none (no result: TWEAK-Fn14 inh, HSP90 inh, TROY signal inh)
C[C@@H]1CN([C@@H](C)CO)C(=O)Cc2cc(NC(=O)Nc3cccc4ccccc34)ccc2O[C@H]1CN(C)C(=O)Nc1ccc2c(c1)OCO2	none (no result: TWEAK-Fn14 inh, HSP90 inh, TROY signal inh)
COC(=O)C1=C(Cn2cnc3ccccc32)NC(=O)NC1c1cc(C)ccc1C (stereo not drawn)	none (no result: LGR2 inh)
CC1CCCC(NC(=O)COC(=O)c2c[nH]c(=O)[nH]c2=O)C1C (stereo not drawn)	TWEAK-Fn14 inh 55 (no result: LGR2 inh, TROY signal inh)
Nc1ncnc(NCc2ccccc2)c1[N+](=O)[O-]	none
Cc1ccn2cc(-c3cc4ccccc4oc3=O)nc2c1	TWEAK-Fn14 inh 66
O=C1/C(=C/c2ccccc2O)SC(=S)N1Cc1cccnc1	LGR2 inh 83
CC(C)NC(=O)N1C[C@H]2[C@@H](c3ccccc31)[C@@H](CO)N2C(=O)c1ccncc1	none (no result: TWEAK-Fn14 inh, HSP90 inh, TROY signal inh)
c1cncc(-c2nnc(SCc3nc4ccccc4[nH]3)o2)c1	TROY signal inh 74 (no result: LGR2 inh)
CCOc1ncccc1C(=O)Nc1cccc(S(=O)(=O)N2CCCCC2)c1	none (no result: HSP90 inh)
O=C(CCl)Nc1cc(SCC(O)CO)cc([N+](=O)[O-])c1 (stereo not drawn)	LGR2 inh 72.7
Cc1noc(C)c1S(=O)(=O)Nc1ccc2c(c1)C(=O)N([C@@H](C)CO)C[C@@H](C)[C@H](CN(C)CC1CC1)OCCCC[C@H](C)O2	none (no result: TWEAK-Fn14 inh, HSP90 inh, TROY signal inh)
COc1ccc(-c2nc(-c3cccnc3)no2)cc1OC	TWEAK-Fn14 inh 84
O=C(COC(=O)c1nc(Cl)c(Cl)c(Cl)c1Cl)NCc1ccccc1	TWEAK-Fn14 inh 85 (no result: HSP90 inh)
O=C(CCN1CCCCC1)NCC[C@H]1CC[C@H](NC(=O)Nc2ccc(Cl)cc2)[C@@H](CO)O1	none (no result: TWEAK-Fn14 inh, HSP90 inh, TROY signal inh)
O=C(O)c1ccc(Sc2nnnn2-c2ccccc2)c([N+](=O)[O-])c1	none
CCOC(=O)c1ccc(Oc2nc(SC)nc(N(C)C)n2)cc1	TWEAK-Fn14 inh 73 (no result: LGR2 inh, TROY signal inh)
